An excerpt weighted towards active compounds, which were near 3.2% of everything screened.
A549 viability – Nrf2 qHTS screen for inhibitors: counterscreen for cytotoxicity. AID 504648, 2011. Potency, µM (doses to about 46 µM), inactives show at the top dose activity change, negative = cytotoxicity, most hits filed as inhibitors. hit rate 0.16% among 390,000. A549 ARE-Fluc cells, CellTiter-Fluor viability, 18-24 h; further: potency means the concentration at half of the fitted maximal effect; on the % scale 0 is the no-effect control and ±100 the full control effect
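Cytotoxicity counterscreen: CellTiter-Fluor fluorescence was measured in A549 ARE_Fluc cells after 18-24 h of compound exposure in a concentration series. The subsequent BugLite luminescent read reports ARE-luciferase activity.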
IL-2 act – qHTS of IL-2 Activators | IL-2 activation reporter assay, cell-based qHTS; stimulated with anti-CD3/CD4/CD28 beads; in transgenic mouse T cells | activation, % (series mostly up to about 46 µM) | hit rate 0.065% among 360,000 | AID 652025, 2013; in the data active means activation above about 50%; inconclusive means mostly about 30% to 49%; further: 0% is about no effect
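Readout: EGFP and DsRed signals by fluorescent plate cytometry. Unstimulated transgenic mouse T cells received compound 60 min before antibody-bead stimulation, then incubated 18 h at 37 degrees C.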
p53 reactivation – qHTS assay for re-activators of p53 using a Luc reporter; H1299 p53-A138V BP100-luciferase reporter, luminescence, 24 h; AID 504706, 2011; hit rate 0.063% among 320,000; Potency, µM (top dose mostly 92.2 µM), for the others: top-dose activity change, positive = activation, actives largely listed as activators; further: potency means the concentration at half of the fitted maximal effect; % of control where 0% means no effect; nearly all actives have a fitted effect of over 45% in size
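p53-null H1299 cells stably carrying temperature-sensitive p53-A138V and a BP100-luciferase reporter were pinned with compounds (4-point, 1:5 series) and held 24 hrs at 37 deg C. Luminescence was read 10 min after detection reagent.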
Nrf2 inh – Nrf2 qHTS screen for inhibitors. A549 ARE-Fluc reporter, luciferase luminescence, 18-24 h. Potency, µM (doses to about 46 µM), for the others: at the top dose activity change, negative = inhibition, most hits filed as inhibitors. hit rate 2.1% among 360,000; further: potency means the concentration at half of the fitted maximal effect; on the % scale 0 is the no-effect control and ±100 the full control effect; nearly all actives have a fitted effect of over 60% in size
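Nrf2 function is reported as luminescence of an ARE-controlled luciferase in A549 cells. Compounds were tested at several concentrations, and a CellTiter-Fluor read on the same wells flagged cytotoxicity.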
Nrf2 activator – qHTS of Nrf2 Activators; Potency, µM (series often up to 46.1 µM), for inactives: top-dose activation, hits mostly activators; AREc32 ARE-luciferase reporter (MCF7-derived line), luminescence, 24 h; hit rate 0.31% among 410,000; AID 624171, 2012; further: potency means the concentration at half of the fitted maximal effect; % of control where 0% means no effect; nearly all actives have a fitted effect of over 65% in size
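For detection, Steady-Glo was added and plates sat 30 min at RT; before that, AREc32_Fluc cells grown overnight in OPTI-MEM/5% FBS had been treated with 23 nL compound for 24 hr at 37 deg C.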
BRCA1 expr up – qHTS Assay to Identify Small Molecule Activators of BRCA1 Expression; hit rate 1.1% among 380,000; MCF7-BRCA1-FFLuc reporter, luminescence, 48 h; response scale: scaled: vehicle 0%, 10 µM genistein 100%; AID 624202, 2012; Potency, µM (top dose mostly 46.1 µM), without a hit: at the top dose activation, actives largely listed as activators; further: potency means the concentration at half of the fitted maximal effect; nearly all actives have a fitted effect of over 80% in size
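Cells: MCF7-BRCA1-FFLuc, 2000/well. Exposure: 48 h, 37 °C, 5% CO2. Read: luminescence, 15 min post-substrate. Controls: genistein 10 microM (maximal activation), DMSO (neutral).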
* = called active by the depositor; ? = inconclusive; / = no result shown; [ ] = dose if it differs, or a comment. Unless noted, the call rests on the fitted dose curve; in most records, active means well fitted curve in the direction sought with a large enough effect; inconclusive means small, poorly fitted or top-dose-only effect, or another doubt; inactive means no such curve, though single readings can be large; an effect the other way counts as inactive or inconclusive.

SMILES	A549 viability	IL-2 act	p53 reactivation	Nrf2 inh	Nrf2 activator	BRCA1 expr up
Cc1ccccc1OCC1Cc2c(nc(N)c(C#N)c2N)O1 (configuration not stated)	7.0%	1.8	?	?	0.6%	6.31µM*
CC1OC1c1ccc(-c2ccc(C3OC3C)cc2)cc1 (configuration not stated)	2.0%	0.8	/	?	4.4%	5.01µM*
COc1ccc(-c2cnc(C)o2)cc1S(=O)(=O)Nc1ccc(C)c(F)c1	-18.1%	/	/	/	0.6%	-31.0%
CCN(CC)C1=CC2=CC(=C(C#N)C#N)CCC2CC1 (configuration not stated)	1.1%	102.3*	-5.4%	5.2%	2.3%	-20.9%
CCN(CC)CCNC(=O)CCn1c(=O)c2cccn2c2cccnc21	-1.8%	/	/	6.7%	6.4%	/
CCN(C(=O)c1cccc(S(=O)(=O)N(C)C)c1)C12CC3CC(CC(C3)C1)C2	-14.7%	-1.1	4.8%	20.6µM*	-0.2%	-45.2%
CCN(CC)CCC(c1ccc(OC)cc1)c1c(OC)cc(OC)c2c(C)cc(=O)oc12 (configuration not stated)	11.6µM*	/	/	-4.8%	/	/
CCC(C(=O)Nc1ccc2c(c1)OCCO2)n1nnc2ccccc2c1=O (configuration not stated)	-2.7%	-2.7	9.6%	?	2.5%	10µM*
CCN(CC)c1ccc(/C=C(/C#N)c2nc3ccc(C)cc3[nH]2)c(OC(C)C)c1	?	218.5*	4.8%	?	0.0%	-42.5%
CCOc1cc(CNCCSc2nnnn2-c2ccccc2)ccc1OC	10.3%	/	/	-14.6%	3.6%	/
CCCc1noc(-c2cccc([N+](=O)[O-])c2)n1	-0.6%	-0.7	28.6%	0.9%	2.4%	-4.9%
O=C1C(Cl)=C(Nc2ccccc2O)C(=O)N1c1ccccc1	-10.0%	-2.6	?	17.7%	?	-25.1%
Cc1ccc(-c2csc3ncnc(N4CCN(Cc5ccccc5)CC4)c23)cc1	-9.2%	-1.1	2.6%	23.1µM*	-0.2%	0.0%
Oc1ccc(CNc2ccc(C(F)(F)F)cc2F)c2cccnc12	0.4%	/	/	-16.8%	/	/
CCOc1ccc(-n2c(SCc3nc(-c4ccc(OC)cc4)no3)nnc2-c2ccncc2)cc1	-11.6%	/	/	-29.6%	5.8%	-8.8%
Cn1c(Oc2ccc(F)cc2)nc2c1c(=O)n(Cc1ccccc1Cl)c(=O)n2C	-4.2%	/	/	?	-1.2%	/
N#Cc1cc(C(=O)c2ccccc2O)cn(-c2nccs2)c1=O	0.0%	7.7	?	-1.7%	22.4µM*	-52.6%
Cc1cccc2c(=O)cc(CSc3ccccc3NC(=O)c3cccc(Cl)c3)[nH]c12	0.5%	/	/	/	8.0%	/
CCOc1ccc(/C=C2/SC(=O)NC2=S)cc1	-26.9%	3.5	?	?	9.3%	67.9%
CC1(C)CC(=O)c2c(oc3c(Cl)cc(NS(=O)(=O)c4ccc(Br)cc4)cc23)C1	-1.5%	/	/	-3.9%	-0.9%	/
CCOC(=O)c1ccc(NC(=O)C23CCC(C)(C(=O)O2)C3(C)C)cc1 (configuration not stated)	10.5%	-1.0	?	?	1.8%	10µM*
CCCCn1c(CCC)nc([N+](=O)[O-])c1Sc1ccc(Cl)cn1	0.8%	-1.7	-21.7%	?	11.2µM*	-36.9%
Cc1cccc(Nc2nc(N)c([N+](=O)[O-])c(N3CCC(C)CC3)n2)c1	?	-4.5	1.9%	18.4µM*	0.2%	-57.9%
O=C(Nc1ccc(N2CCN(C(=O)c3ccco3)CC2)cc1)c1cc(Br)ccc1Cl	-15.0%	-4.6	-11.3%	23.1µM*	-0.1%	-59.9%
CCOC(=O)c1ccc(NC(=O)c2ccc(NS(C)(=O)=O)cc2)cc1	-1.4%	5.8	-8.9%	?	0.2%	-7.1%
Cc1ccc(C(=O)N/N=C/c2ccc(-c3ccc(Br)cc3[N+](=O)[O-])o2)o1	-11.1%	-0.8	-0.8%	?	7.94µM*	-62.6%
N#C/C(=C\c1cccs1)C(=O)Nc1ccccn1	-12.9%	1.7	9.6%	9.5%	?	10µM*
Cc1ccn2c(=O)cc(CSc3nnc(NC(=O)c4ccccc4Cl)s3)nc2c1	0.2%	/	/	/	3.5%	/
COc1ccccc1NC(=O)C1=C(C)Nc2ncnn2C1c1cccn1C (configuration not stated)	4.7%	/	/	/	0.5%	5.2%

Compound activity as filed in PubChem.
